# Screens: PubChem BioAssay, several laboratories
# Rows were chosen to be rich in hits. Some 3.1% of all compounds tested hit in one or more screens of this group.
# FAS TE block – FAS thioesterase domain inhibitors, primary screen, biochemical, fluorescence intensity, uHTS; actives 0.67% (n = 360,000); Fatty acid synthase (Homo sapiens), P49327; AID 602261, 2012; inhibition, % at 15 µM; recombinant FAS-TE, OMFH fluorogenic substrate, fluorescence endpoint;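 active = compounds whose normalised, plate-corrected inhibition of enzyme fluorescence in the single-dose primary screen is 50% or more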;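 note: 0% = DMSO with enzyme and 100% = substrate without enzyme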
# Calb FLC – C. albicans growth inhibition with fluconazole, primary screen, CaCi-2 strain, Alamar Blue fluorescence. AID 1979, 2009. growth inhibition, % (no concentration beside the values). actives 0.57% (n = 300,000). C. albicans CaCi-2 (fluconazole-resistant clinical isolate) + fluconazole, 48 h;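 active = growth inhibition above about 58% in most replicates, limit read from the data, passing the limit was not always enough; inconclusive = exactly half the replicates above a set limit; inactive = most replicates below a set limit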;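 note: all wells also contain fluconazole at 8 µg/ml as a sub-toxic cotreatment; 0% = median of DMSO wells and 100% = median of geldanamycin control wells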
# ATG4B inh – ATG4B protease inhibitors, primary screen, biochemical, fluorescence, uHTS; ATG4B cleavage of LC3-PLA2, NBD-HPC fluorescence, 1 h; AID 504462, 2011; Cysteine protease ATG4B (Homo sapiens), Q9Y4P1; inhibition, % at 8.33 µM; actives 0.51% (n = 340,000); in the data active = inhibition above about 40%
# Target sequence (Q9Y4P1 whole entry, looked up): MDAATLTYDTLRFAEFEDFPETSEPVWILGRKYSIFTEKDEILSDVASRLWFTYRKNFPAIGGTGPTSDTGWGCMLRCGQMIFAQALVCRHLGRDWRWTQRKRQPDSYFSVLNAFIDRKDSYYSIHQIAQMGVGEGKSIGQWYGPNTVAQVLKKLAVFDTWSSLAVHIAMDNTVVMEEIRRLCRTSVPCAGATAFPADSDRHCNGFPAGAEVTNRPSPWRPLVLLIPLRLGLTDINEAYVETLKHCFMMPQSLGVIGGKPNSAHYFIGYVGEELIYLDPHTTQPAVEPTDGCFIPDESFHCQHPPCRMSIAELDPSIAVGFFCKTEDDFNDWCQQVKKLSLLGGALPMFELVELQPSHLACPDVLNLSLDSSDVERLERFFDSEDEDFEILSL
# Mot1-301 SUMO – yeast Mot1-301 growth rescue at high temperature, primary screen, SUMOylation pathway inhibitor project, S. cerevisiae, ATP luminescence, 38.5C; actives 1% (n = 320,000); S. cerevisiae Mot1-301 growth rescue; percent above DMSO median, 100 means doubled; growth rescue, % at 18.8 µM;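 active = every valid replicate shows activation above 250% relative to neutral control wells; inactive = the rest, any valid replicate at or below 250%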;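 note: OY570 slx delta 5 strain wells were the positive control but not used for scaling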
# NadD block – inhibitors of S. aureus NadD, primary screen, biochemical, colorimetric, uHTS. Nicotinate-nucleotide adenylyltransferase NadD (Staphylococcus aureus N315). purified NadD enzyme, colorimetric absorbance read-out. inhibition, % at 20 µM. actives 0.78% (n = 360,000). AID 602399, 2012; in the data active = inhibition above about 26%
# * = called active by the depositor; ? = inconclusive; / = no result shown.
SMILES,FAS TE block,Calb FLC,ATG4B inh,Mot1-301 SUMO,NadD block
Cc1ccc(-n2c(Cc3ccccc3)n[nH]c2=S)c(C)c1,0,72*,2,16,-1
CCN(C[C@H]1N[C@@](Cc2ccccc2)(C(=O)OC)[C@H]2C(=O)N(C)C(=O)[C@@H]12)C(=O)COC,-9,/,4,-9,2
O=C(CN1C(=O)NC2(CCCCCCC2)C1=O)NC(=O)NCc1ccco1,-2,?,-6,337*,3
Cc1cccc(NC(=S)NNC(=O)c2csc(C(C)C)c2)c1,-5,92*,6,-14,8
Cc1oc(-c2cccs2)nc1CN1CCN(Cc2ccc(F)c(F)c2)C(CCO)C1 (configuration not stated),-1,84*,0,-2,-11
CC(C)(C)OC(=O)N1CCC(C(=O)N[C@@H](Cc2ccccc2)C(=O)O)(c2ccccc2)CC1,-8,-10,-8,29,-1
COc1ccc(CN2CC[C@H]3C=CC[C@@H](C(=O)Nc4ccc(Cl)c(C(F)(F)F)c4)[C@H]3C2=O)cc1OC,47,0,9,7,7
Nc1nsc2ccccc12,-7,87*,0,9,-2
Cc1ccc(OCC(=O)NCCNC(=O)c2ccco2)cc1,-2,13,-1,348*,1
O=C(COC(=O)Cn1cnc2ccccc21)Nc1cc2c(cc1Cl)C(=O)c1ccccc1C2=O,-5,-1,-6,18,39*
O=C(c1cccs1)N1CCc2c([nH]c3ccccc23)C1c1ccccn1 (configuration not stated),2,-1,-2,6,4
COc1ccc(-c2nc3ccccc3nc2-c2ccccc2)cc1OC,12,7,8,-6,-7
CCCc1nnc(NC(=S)Nc2ccccc2)s1,-4,77*,4,-4,9
O=C(CN1CCc2ccccc21)NC(=O)NCc1ccccc1,-2,-8,5,4,7
Cc1ccc(-n2c(-c3ccccc3)c[n+]3c2CCc2ccccc2-3)c(C)c1,-2,102*,-1,35,2
O=S(=O)(c1ccc(Br)s1)N1CCN(c2ccccc2)CC1,16,-22,5,10,6
Cc1ccc(N2C(=O)C(F)(F)C2c2ccccc2)cc1 (configuration not stated),19,33,-4,-14,1
COC(=O)c1cc(NC(=O)c2ccc([N+](=O)[O-])cc2)c(=O)oc1C,0,0,-5,975*,2
Cn1c(=O)cc(OCCCC(=O)Nc2cccnc2)c2ccccc21,-4,111*,4,-16,4
CC(=O)c1c(C)[nH]c(C(=O)COC(=O)c2c(-c3ccccc3)noc2C)c1C,18,/,-6,-1,-6
Nc1ccc(C(=O)N/N=C\c2cc(N=Nc3cccc4ccccc34)ccc2O)cc1,14,32,9,18,41*
COc1cccc(NC(=O)CN(C)C(=O)c2ccc3c(c2)C(=O)N(CCC(C)C)C3=O)c1,12,/,-11,-8,-3
COc1ccc(NC(=O)NC23CC4(C)CC(C)(CC(C)(C4)C2)C3)cc1OC,12,-19,-4,-19,-7
CC(=O)c1nn(-c2cccc(Br)c2)cc1C(=O)c1ccc(Br)cc1,2,-7,1,3,0
COc1cccc(/C=C/C(=O)c2ccc(C)c([N+](=O)[O-])c2)c1,-6,-14,1,500*,-9
SMILES,FAS TE block,Calb FLC,ATG4B inh,Mot1-301 SUMO,NadD block
CCOc1ccc(CCNC(=O)COC(=O)c2cccc(S(=O)(=O)N3CCOCC3)c2)cc1OCC,-2,7,-9,-5,1
O=C(c1ccc(C(=O)N2CCCc3ccccc32)s1)N1CCCc2ccccc21,24,114*,36,-39,0
COc1ccc(NC(=O)c2cc(-c3cc(OC)c(OC)c(OC)c3)nc3ccccc23)cc1OC,11,14,-14,-6,-4
O=C(Oc1c(CN2CCOCC2)cc(Cl)c2cccnc12)c1ccc(F)cc1,5,96*,-6,-21,0
CCn1c(C)cc(/C=C2/SC(=S)NC2=O)c1C,-6,40,-1,4,-4
O=S(=O)(O)c1cc(O)c2c(O)c(N=Nc3cc(Cl)ccc3O)c(S(=O)(=O)O)cc2c1,5,85*,6,17,-1
CCN1/C(=C/c2ccc3cc(C)ccc3[n+]2CC)Sc2ccccc21,-34,/,15,481,17
Cc1ccc(-c2ccc(C(=O)NCc3ccc(Cl)cc3)o2)c2ccccc12,36,23,6,20,27*
Cc1c(C(=O)OCC(=O)NCc2ccco2)cccc1[N+](=O)[O-],6,/,2,14,0
Brc1ccccc1/C=N/Nc1ccccn1,1,2,3,1,1
CCCc1cc(=O)[nH]c(SCC(=O)Nc2ccc(Br)cc2Br)n1,7,60*,-5,-1,-1
COc1cc(OC)c(NC(=O)/C=C/C(=O)O)cc1Cl,-7,-6,-5,6,6
NS(=O)(=O)c1ccc(N=Nc2c(-c3ccccc3)[nH]n(-c3nc(-c4ccccc4)cs3)c2=O)cc1,23,27,-27,-11,37*
COc1ccc(-n2c(SCC(N)=O)nnc2-c2ccc(NS(=O)(=O)c3ccc(C)cc3)cc2)cc1,-3,?,6,0,7
O=C(Nc1ccccc1Cl)c1ccc2c(=O)n3c(nc2c1)CCC3,2,/,1,-5,2
O=C(O)CCCCCn1c(O)c(C=C2N=c3ccccc3=N2)sc1=S,-8,83*,-1,-4,-4
COc1ccccc1-n1c(=O)c(C#N)c(-c2ccc([N+](=O)[O-])cc2)c2cc(C(=O)c3cc(F)ccc3O)cnc21,0,-3,-4,55,-4
O=C(c1cn(Cc2ccccc2)nc1-c1ccccc1)N1CCN(c2ccccn2)CC1,6,/,-59,-15,-3
CC(C)c1ccc(NC2CCCN(C(=O)c3cccnc3)C2)cc1 (configuration not stated),-5,4,24,-2,3
CCc1ccc(NC(=O)Cn2c3[n+](c4c(F)c(F)ccc42)CCCCC3)cc1,3,-43,5,708*,-3
O=C(COC(=O)c1cc([N+](=O)[O-])ccc1NCCO)c1ccc(Cl)cc1,46,8,6,3,-3
CCCn1c(C)cc(-c2csc(N)n2)c1C,-88,-3,14,/,30
CC(=O)c1ccc(NC(=O)CSc2n[nH]c(-c3cccnc3)n2)cc1,-6,-5,4,-23,-5
O=C(NNc1ccc(Cl)cc1)C1CCC1,-10,85*,-11,225,2
O=C(CSC(=S)N1CCOCC1)Nc1nc(=O)c2ccccc2s1,/,52*,/,-32,/
COc1ccc(Br)cc1C(C[N+](=O)[O-])c1c(N)n(C)c(=O)n(C)c1=O (configuration not stated),0,7,-4,330*,-2
